PubChem BioAssay (Tox21)
Inconclusive results are not listed. Entries that show only a call come without a potency. Calls of active or inactive are those of the source. The call rests on the fitted dose curve; in most records, active means well fitted cell-killing curve with a large enough effect in the repeat runs; inconclusive means weak or mixed curves, or effect the other way; inactive means no such curve, though single readings can be large or run the other way.

Experiment: qHTS assay to identify small molecule antagonists of the glucocorticoid receptor (GR) signaling pathway - cell viability counter screen (AID 720693); further: nearly all actives have a fitted effect of over 55% in size
Conditions: GR-bla HeLa viability, CellTiter-Glo luminescence, 18 h, with 5 nM dexamethasone present; series mostly up to 58.5 µM
Source text: National Center for Advancing Translational Sciences [NCATS]
NIH Chemical Genomics Center [NCGC]
U.S. Environmental Protection Agency [EPA]
National Institutes of Environmental Health Sciences [NIEHS]
National Toxicology Program [NTP]
U.S. Food and Drug Administration [FDA]
The Glucocorticoid receptor (GR) is one of the members of the nuclear receptor family of ligand-dependent transcription factors. GR plays a critical role in carbohydrate, protein and lipid metabolisms and programmed cell death. CellSensor GR-bla HeLa cell line (Invitrogen) contains a beta-lactamase reporter gene under the control of the glucocorticoid response element stably integrated into HeLa cells, a cervical cancer cell line that expresses glucocorticoid receptor. The activation of the reporter gene under culture conditions can be detected by fluorescence intensity. This cell line has been used to screen the Tox21 10K compound library and to identify the compounds that inhibit the GR signaling. The cytotoxicity of the Tox21 compound library against the GR-bla HeLa cell line was tested in parallel by measuring the cell viability using CellTiter-Glo assay in the same wells.
Tox21 Assay Protocol Summary:
The GR-bla HeLa cells were dispensed at 1500 cells/5 ul/well in 1536-well black wall/clear bottom plates using a Multidrop Combi (ThermoFisher Scientific, Waltham, MA) dispenser. After the assay plates were incubated at a 37 C/5% CO2 incubator for 4 hours, 23 nL of compounds dissolved in DMSO, positive controls or DMSO only was transferred to the assay plate by a pintool station (Kalypsys, San Diego, CA), followed by addition of 1 uL of dexamethasone (5 nM, final concentration in the well). The plates were incubated at 37 C for 18 hours. After 1 uL of LiveBLAzerTM B/G FRET substrate was added using a Flying Reagent Dispenser (Aurora Discovery, San Diego, CA), the plates were incubated at room temperature (RT) for 2 hours, and fluorescence intensity was measured by an Envision plate reader (PerkinElmer, Shelton, CT). After measurement of bla assay, 3 ul CellTiter-Glo (Promega, Madison, WI) was added to measure the cytotoxicity and the plates were then incubated at RT for 30 min. The luminescence was measured using a ViewLux (Perkin Elmer) plate reader.
Potency means the concentration at half of the fitted maximal effect.

| SMILES | Potency |
| --- | --- |
| C=C(C)CCCC(C)CCO (stereo not given) | inactive |
| O=C(/C=C/c1ccccc1)OCCc1ccccc1 | inactive |
| CC(O)c1ccccc1 (stereo not given) | inactive |
| Cc1cc(=O)c2c(O)c3c(O)cc(=O)c4c3c3c(cc(O)c1c23)C(C)(C)C=4O | 1.69 µM (active) |
| O=C(O)c1cccc(-c2noc(-c3ccccc3F)n2)c1 | inactive |
| O=C(OC(=O)c1ccccc1)c1ccccc1 | inactive |
| CN1CCCN=C1COC(=O)C(O)(c1ccccc1)C1CCCCC1 (stereo not given) | inactive |
| CC1CC(OC(=O)C(O)c2ccccc2)CC(C)(C)N1C (stereo not given) | inactive |
| CN1C(C(=O)Nc2ccccn2)=C(O)c2sccc2S1(=O)=O | inactive |
| CCOC(=O)OC(C)OC(=O)[C@@H]1N2C(=O)[C@@H](NC(=O)[C@H](N)c3ccccc3)[C@H]2SC1(C)C (stereo not given in full) | inactive |
| Clc1cc(Cl)nc(Cl)n1 | inactive |
| O=C(CCCN1CC=C(n2c(=O)[nH]c3ccccc32)CC1)c1ccc(F)cc1 | inactive |
| CCC(C)COC(=O)CC(C)C (stereo not given) | inactive |
| Cc1ccc(C(C)(C)O)cc1 | inactive |
| CC(C)COCC(CN(Cc1ccccc1)c1ccccc1)N1CCCC1 (stereo not given) | inactive |
| O=C1CCCCCCCCCCOCCCCO1 | inactive |
| OC[C@H]1O[C@@H](n2cnc3c(=S)nc[nH]c32)[C@H](O)[C@@H]1O | inactive |
| Cc1c(C)c2c(c(C)c1OC(=O)CCC(=O)OCCO)CC[C@@](C)(CCC[C@H](C)CCC[C@H](C)CCCC(C)C)O2 | 21.3 µM (active) |
| O=C(O)CCC(=O)C(=O)O | inactive |
| O=[N+]([O-])c1ccc(Nc2ccc(Nc3ccccc3)c(S(=O)(=O)O)c2)c([N+](=O)[O-])c1 | inactive |

| SMILES | Potency |
| --- | --- |
| Oc1ccc(Cl)c2cccnc12 | inactive |
| O=C1Cc2ccccc2N1c1c(Cl)cccc1Cl | inactive |
| c1ccc2sc(SN(C3CCCCC3)C3CCCCC3)nc2c1 | inactive |
| Oc1cccc(O)c1O | inactive |
| CCCCCCCC/C=C\CCCCCCCCO | inactive |
| O=C(O)C[C@H](NC(=O)OCc1ccccc1)C(=O)O | inactive |
| C=C(C)C(=O)OCCOCCOC(=O)C(=C)C | inactive |
| Nc1ncnc2c1ncn2[C@H]1CC[C@@H](CO)O1 | inactive |
| CC1(C)S[C@@H]2[C@H](NC(=O)C(c3ccccc3)S(=O)(=O)O)C(=O)N2[C@H]1C(=O)O (stereo not given in full) | inactive |
| Brc1cc(Br)c(Oc2cc(Br)c(Br)cc2Br)cc1Br | inactive |
| C[C@@H]1CN(CCCn2c3ccccc3c3ccccc32)C[C@H](C)N1 | inactive |
| N#CCc1ccc(Cl)cc1Cl | inactive |
| CC(=O)Nc1ccc(C)cc1C | inactive |
| O=C(Nc1cccc2c(=O)cc(-c3nn[nH]n3)oc12)c1ccc(OCCCCc2ccccc2)cc1 | inactive |
| Cc1ccc(CO)cc1 | inactive |
| NNC(=O)CP(=O)(c1ccccc1)c1ccccc1 | inactive |
| CC1CC(C)C(=O)C1=O (stereo not given) | inactive |
| COc1ncnc(NS(=O)(=O)c2ccc(N)cc2)c1OC | inactive |
| CC(CCC(=O)O)C(=O)O (stereo not given) | inactive |
| COc1cc(Nc2c(C#N)cnc3cc(OCCCN4CCN(C)CC4)c(OC)cc23)c(Cl)cc1Cl | 23.9 µM (active) |
